Test results published in PubChem BioAssay (Tox21).
Results filed as inconclusive are left out. A call without a number means that no potency is given here. A number with no mark means an inactive call. The source made the active and inactive calls. Unless noted, the call rests on the fitted dose curve; in most records, active means well fitted curve in the direction sought with a large enough effect in the repeat runs; inconclusive means weak or mixed curves; inactive means no such curve, though single readings can be large; an effect the other way counts as inactive or inconclusive.

Target: Retinoic acid receptor RXR-alpha (Homo sapiens) (UniProt P19793)
Assay: qHTS assay to identify small molecule agonists of the RXR signaling pathway (AID 1159527; calls by dose curve; further: nearly all actives have a fitted effect of over 35% in size; further: potency means the concentration at half of the fitted maximal effect)
Settings: HEK293T RXRa-UAS-bla, beta-lactamase ratio, 16 h; series mostly up to 76.8 µM
Summary of the method: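 Agonist-mode beta-lactamase reporter assay: HEK 293T RXR-alpha-UAS-bla cells treated 16 hr at 37 C with compounds, 9-cis retinoic acid as positive control. LiveBLAzer FRET substrate, 405 nm excitation, 460/530 nm emission.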

Retinoic acid receptor RXR-alpha (Homo sapiens), sequence (P19793 whole entry, looked up): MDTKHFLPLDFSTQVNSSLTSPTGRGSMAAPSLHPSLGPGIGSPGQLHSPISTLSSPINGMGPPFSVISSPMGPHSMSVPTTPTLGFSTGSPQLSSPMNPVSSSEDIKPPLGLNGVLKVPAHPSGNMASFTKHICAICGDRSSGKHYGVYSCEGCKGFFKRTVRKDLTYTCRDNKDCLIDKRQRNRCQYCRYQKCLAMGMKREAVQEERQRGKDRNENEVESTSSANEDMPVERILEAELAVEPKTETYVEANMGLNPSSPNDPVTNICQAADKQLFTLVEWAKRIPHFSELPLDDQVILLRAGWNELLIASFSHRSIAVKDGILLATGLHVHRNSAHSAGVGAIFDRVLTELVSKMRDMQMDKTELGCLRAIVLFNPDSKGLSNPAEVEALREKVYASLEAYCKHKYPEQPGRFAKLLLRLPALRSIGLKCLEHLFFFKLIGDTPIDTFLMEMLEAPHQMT

Compound	Potency	activation
Cn1cnc2c(=O)[nH]c(N)nc21	inactive	–
N#CCc1ccccc1[N+](=O)[O-]	inactive	–
CN(C)CCOC(c1ccc(Cl)cc1)c1ccccn1 (stereo not given)	inactive	–
NC(=S)Nc1cccc2ccccc12	–	6.32% [at 6.98 µM]
CC(C)[N+](C)(C)CC(O)COc1cccc2ccccc12 (stereo not given)	inactive	–
Cc1ccccc1Br	inactive	–
COc1cccc(OC)c1	inactive	–
CCCc1ccc(N)cc1	inactive	–
C=C(C)C(=O)NCCC[N+](C)(C)C	inactive	–
Cc1ccc(N)cc1[N+](=O)[O-]	inactive	–
Nc1cc(N)cc(C(=O)O)c1	inactive	–
CC(CCO)CCCC(C)(C)O (stereo not given)	3.09 µM (active)	–
c1ccc2cnncc2c1	inactive	–
CCCCCC[C@@H](CCC)C(=O)O	inactive	–
CCCCOCC(C)OCC(C)O (stereo not given)	inactive	–
O=C(O)/C=C/c1ccc(/C=C/C(=O)O)cc1	inactive	–
CCC(=O)c1cccc(Cl)c1	inactive	–
CC(C)=CC(=O)O	inactive	–
NS(=O)(=O)c1cc2c(cc1C(F)(F)F)NC(Cc1ccccc1)NS2(=O)=O (stereo not given)	inactive	–

Compound	Potency	activation
COc1ccc(N=[N+]([O-])c2ccc(OC)cc2)cc1	inactive	–
C(=C(c1ccccc1)c1ccccc1)c1ccccc1	inactive	–
CO[Si](CCCNCCC[Si](OC)(OC)OC)(OC)OC	inactive	–
CC(C=O)Cc1ccc(C(C)C)cc1 (stereo not given)	inactive	–
CCCCc1ccc2cccc(S(=O)(=O)O)c2c1	inactive	–
CCC(C)(C)C1CCC(OC)CC1 (stereo not given)	inactive	–
O=C(O)Cc1cc(I)c(Oc2cc(I)c(O)c(I)c2)c(I)c1	15.2 µM (active)	–
C=C(C)[C@H]1CC=C(C)CC1	inactive	–
COC(=O)C1=C(C)NC(C)=C(C(=O)OCC(C)=O)C1c1ccccc1[N+](=O)[O-] (stereo not given)	inactive	–
N#CCN(CC#N)CCN(CC#N)CC#N	inactive	–
C[N+](C)(C)CC[N+]1(C)Cc2c(Cl)c(Cl)c(Cl)c(Cl)c2C1	inactive	–
C=CC(=O)N1CCOCC1	inactive	–
CC(C)c1cccc(C(C)C)c1N	inactive	–
C1C2OC2C2C1C1CC2C2OC12 (stereo not given)	inactive	–
NC1CCN(c2cccc(Cl)n2)CC1	inactive	–
COC(=O)CCCCCCCCC(=O)OC	inactive	–
COC(=O)c1ccc(C(=O)OC)c(C(=O)OC)c1	inactive	–
OCCCCCCO	inactive	–
CC(=O)c1ccc(C)cc1	inactive	–

Test system: not listed separately
Assay: qHTS assay to identify small molecule agonists of the RXR signaling pathway - cell viability counter screen (AID 1159529); further: nearly all actives have a fitted effect of over 50% in size
Settings: RXR-alpha-bla HEK293T viability, CellTiter-Glo, 16 h; series mostly up to 76.8 µM
Summary of the method: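 CellTiter-Glo luminescence gave viability in the wells also read for beta-lactamase. Cells (RXR-alpha-UAS-bla HEK 293T, 2% charcoal-stripped FBS medium) had 5 hr plating, then 16 hr compound exposure at 37 C; tetraoctyl ammonium bromide served as positive control.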

Compound	Potency
Cn1cnc2c(=O)[nH]c(N)nc21	inactive
CC(C)[N+](C)(C)CC(O)COc1cccc2ccccc12 (stereo not given)	inactive
CCCc1ccc(N)cc1	inactive
C=C(C)C(=O)NCCC[N+](C)(C)C	inactive
Cc1ccc(N)cc1[N+](=O)[O-]	inactive
Nc1cc(N)cc(C(=O)O)c1	inactive
CC(CCO)CCCC(C)(C)O (stereo not given)	inactive
c1ccc2cnncc2c1	inactive
O=C(O)/C=C/c1ccc(/C=C/C(=O)O)cc1	inactive
NS(=O)(=O)c1cc2c(cc1C(F)(F)F)NC(Cc1ccccc1)NS2(=O)=O (stereo not given)	inactive
CCC(C)(C)C1CCC(OC)CC1 (stereo not given)	inactive
C=C(C)[C@H]1CC=C(C)CC1	inactive
C[N+](C)(C)CC[N+]1(C)Cc2c(Cl)c(Cl)c(Cl)c(Cl)c2C1	inactive
C=CC(=O)N1CCOCC1	inactive
COC(=O)CCCCCCCCC(=O)OC	inactive
CC(=O)c1ccc(C)cc1	inactive

Test system: not listed separately
Assay: qHTS assay to identify small molecule antagonists of the retinoid acid receptor (RAR) signaling pathway - cell viability counter screen (AID 1159551); further: nearly all actives have a fitted effect of over 35% in size
Settings: C3RL4 cells viability, ATP luminescence (CellTiter-Glo), 6 h; series mostly up to 92.4 µM
Summary of the method: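 Seed C3RL4 cells; next day add compound, then retinol to 1 uM final; incubate 6 h at 37 C; add CellTiter-Glo; read luminescence after 30 min at RT.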

Compound	outcome	activity change, negative = cytotoxicity
N#CCc1ccccc1[N+](=O)[O-]	inactive	–
CN(C)CCOC(c1ccc(Cl)cc1)c1ccccn1 (stereo not given)	inactive	–
NC(=S)Nc1cccc2ccccc12	–	3.14% [at 8.39 µM]
Cc1ccccc1Br	inactive	–
COc1cccc(OC)c1	inactive	–
CCCCCC[C@@H](CCC)C(=O)O	inactive	–
CCCCOCC(C)OCC(C)O (stereo not given)	inactive	–
CCC(=O)c1cccc(Cl)c1	inactive	–
CC(C)=CC(=O)O	inactive	–
COc1ccc(N=[N+]([O-])c2ccc(OC)cc2)cc1	inactive	–
C(=C(c1ccccc1)c1ccccc1)c1ccccc1	inactive	–
CO[Si](CCCNCCC[Si](OC)(OC)OC)(OC)OC	inactive	–
CC(C=O)Cc1ccc(C(C)C)cc1 (stereo not given)	inactive	–
CCCCc1ccc2cccc(S(=O)(=O)O)c2c1	inactive	–
O=C(O)Cc1cc(I)c(Oc2cc(I)c(O)c(I)c2)c(I)c1	inactive	–
COC(=O)C1=C(C)NC(C)=C(C(=O)OCC(C)=O)C1c1ccccc1[N+](=O)[O-] (stereo not given)	inactive	–
N#CCN(CC#N)CCN(CC#N)CC#N	inactive	–
CC(C)c1cccc(C(C)C)c1N	inactive	–
C1C2OC2C2C1C1CC2C2OC12 (stereo not given)	inactive	–
NC1CCN(c2cccc(Cl)n2)CC1	inactive	–
COC(=O)c1ccc(C(=O)OC)c(C(=O)OC)c1	inactive	–
OCCCCCCO	inactive	–

Test system: not listed separately
Assay: qHTS assay to identify small molecule antagonists of the retinoic acid receptor (RAR) signaling pathway (AID 1159552; further: nearly all actives have a fitted effect of over 50% in size; further: potency means the concentration at half of the fitted maximal effect)
Settings: C3RL4 RARE luciferase reporter, retinol-stimulated, 6 h; series mostly up to 92.4 µM
Summary of the method: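 Luminescent RARE reporter read-out in C3RL4 cells: 6 hr co-treatment at 37 C of test compounds with retinol at 1 uM final. Cells plated overnight beforehand; luciferase reagent incubated 30 min at room temperature before reading.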

Compound	Potency
N#CCc1ccccc1[N+](=O)[O-]	inactive
Cc1ccccc1Br	inactive
CCCCCC[C@@H](CCC)C(=O)O	inactive
CCC(=O)c1cccc(Cl)c1	inactive
COc1ccc(N=[N+]([O-])c2ccc(OC)cc2)cc1	inactive
C(=C(c1ccccc1)c1ccccc1)c1ccccc1	inactive
CCCCc1ccc2cccc(S(=O)(=O)O)c2c1	inactive
O=C(O)Cc1cc(I)c(Oc2cc(I)c(O)c(I)c2)c(I)c1	42.4 µM (active)
COC(=O)C1=C(C)NC(C)=C(C(=O)OCC(C)=O)C1c1ccccc1[N+](=O)[O-] (stereo not given)	inactive
CC(C)c1cccc(C(C)C)c1N	inactive
C1C2OC2C2C1C1CC2C2OC12 (stereo not given)	inactive
NC1CCN(c2cccc(Cl)n2)CC1	inactive
COC(=O)c1ccc(C(=O)OC)c(C(=O)OC)c1	inactive
OCCCCCCO	inactive
